High-throughput results: PubChem, National Center for Advancing Translational Sciences (NCATS)
PNC inhibitor: inhibitors of perinucleolar compartment assembly | PC3M PTB-GFP, PNC prevalence imaging, 16 h; active compounds read low | activity change (PNC), negative = inhibition, % at 10 µM | 140,000 compounds, 3.1% hits | AID 2417;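 active = readout at or below -70, meaning at least 70% loss of cells showing the perinucleolar compartment, a nuclear body marking cancer cells; inconclusive = readout between -30 and a set limit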;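 note: plate controls were DMSO wells for no effect and camptothecin positive control wells for full effect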
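PC3M cells stably expressing PTB-GFP, 750–1000 cells/well, treated 16 h at 37 °C with compound (23 nl of library stock), in duplicate. After paraformaldehyde fixation and Hoechst stain, imaged at 20x; PNC prevalence scored by image analysis.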
ALDH1A1 block: ALDH1A1 (human) enzyme inhibition. P00352. Purified ALDH1A1, NADH fluorescence, propionaldehyde substrate. Potency, µM (series often up to 75.3 µM), inactives show at the top dose activity, negative = inhibition, actives largely listed as inhibitors. 220,000 compounds, 7.3% hits;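 note: potency is the fitted concentration of half-maximal effect; plate controls were no enzyme wells and a reference inhibitor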
HPGD block: blocks human HPGD enzyme activity; 150,000 compounds, 4.3% hits; purified HPGD, NADH fluorescence kinetic, PGE2 substrate; Potency, µM, inactives show at the top dose activity change, negative = inhibition, hits mostly inhibitors; P15428; note: potency is the fitted concentration of half-maximal effect
Target sequence (P15428 whole entry, looked up): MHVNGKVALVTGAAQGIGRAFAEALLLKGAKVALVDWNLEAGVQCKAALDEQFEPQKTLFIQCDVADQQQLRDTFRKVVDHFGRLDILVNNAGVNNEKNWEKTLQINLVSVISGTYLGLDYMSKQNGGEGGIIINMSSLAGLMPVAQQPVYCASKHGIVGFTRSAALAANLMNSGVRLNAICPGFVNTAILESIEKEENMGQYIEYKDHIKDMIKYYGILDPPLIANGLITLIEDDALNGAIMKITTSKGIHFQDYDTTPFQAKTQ
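NADH formation kinetics: reaction with 30 uM PGE2 and 1 mM NAD+ (final), 20 nM enzyme, Tris-HCl pH 8 with Tween 20, after 15 min compound preincubation at room temperature. Fluorescence change, last versus first of five reads.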
* marks the source's active call; other numbers are inactive results; ? = inconclusive; · = no result given; ! = not active in a repeat; [ ] = another dose, or the depositor's remark. Hits are enriched below; roughly 11% of the tested compounds scored in any of these assays. Unless noted, calls come from the whole dose curve; as a rule, active = well fitted inhibition curve with a large enough effect (not every such curve was filed as active); inconclusive = small, poorly fitted or top-dose-only effect, or another doubt; inactive = no such curve, though single readings can be large or run the other way. Unless noted, % is set by controls: 0 for no effect and ±100 for the full control effect.

SMILES	PNC inhibitor	ALDH1A1 block	HPGD block
O=C(CSc1ncn(-c2ccccc2)n1)NCc1ccccc1	20	-3%	-10%
COc1cc2c(cc1OC)CN(C(=O)C(C)(C)C)CC2	-106*	5%	-17%
Cc1ccc(N(CC(=O)NCCSCc2ccco2)S(=O)(=O)c2ccc(C)cc2)cc1	-1	-10%	-7%
COc1ccc(C(=O)N/N=C/C(C)c2ccccc2)cc1OC (configuration not stated)	-26	-4%	-8%
COc1ccc(S(=O)(=O)N2CCN(Cc3cccc(Cl)c3)CC2)cc1	22	?	-9%
CCN(CC)S(=O)(=O)c1cccc(C(=O)N2CCCCC2)c1	?	-2%	-9%
O=C1/C(=C\c2ccco2)SC(=S)N1c1ccc(O)cc1	39	?	-12%
C=CCCCCCCC=C	·	-11%	-1%
CCCCC(=O)NC(c1cccs1)c1cc(Cl)c2cccnc2c1O (configuration not stated)	·	7.1µM*	·
CC(C)CCC[C@@H](C)[C@@H]1CC[C@@H]2[C@H]3CC[C@H]4C[C@@H](N)CC[C@@]4(C)[C@@H]3CC[C@]21C	·	14%[13.5 µM]	-3%
O=C(NC1CCCCC1)c1cc([N+](=O)[O-])ccc1N1CCCCC1	12	13µM*	-7%
C[C@H]1Cc2c(-c3ccccc3)nc3c(c2CO1)CN(S(=O)(=O)c1ccc2c(c1)OCCN2C)CC3	·	-4%[13.5 µM]	-9%
CNc1ccc(Br)cc(C(=O)/C=C/c2ccc(OC)cc2OC)c1=O	?	?	14µM*
CCN1C(=O)N[C@@H](c2cccc(C(F)(F)F)c2)C(C(C)=O)=C1C	·	15%[13.5 µM]	-1%
Cc1[nH]c2ccccc2c1C(=O)CN1CCCCC1C (configuration not stated)	-96*	20µM*	-19%
CC(C)C[C@@H](CC(=O)N[C@@H](CCC(=O)O)CC(=O)O)NC(=O)[C@@H]1CNCC[C@H]1NC(=O)C[C@H](CCCN)NC(=O)C[C@H](Cc1ccccc1)NC(=O)[C@@H]1CCCC[C@H]1N	·	5%	-11%
O=C(C#Cc1cccc([N+](=O)[O-])c1)c1ccccc1	?	3.5µM*	-16%
Cc1nnc(N/N=C/c2cccc(OCc3ccc(Cl)c(Cl)c3)c2)n1N	-26	3%	-14%
CCOC(=O)CSc1nnc(-c2ccco2)n1-c1ccc(C)cc1	26	-11%	-10%
COc1ccc(CC(=O)NNc2ncnc3c2cnn3Cc2ccccc2)cc1OC	·	10µM*	·
Cc1sc2ncn(CC(=O)Nc3c(F)cccc3F)c(=O)c2c1S(=O)(=O)N1CCC(C)CC1	·	0%	·
O=C(c1ccc(F)cc1F)C1CCN(c2ccc([N+](=O)[O-])cn2)CC1	·	20µM*	·
CC1(C)CCC[C@@]2(C)C1CC[C@@](C)(O)[C@@H]2CC[C@@](C)(O)C1CO1 (some centres not stated)	·	?	-5%
C/C(=N\NC(=S)NC1CCCCC1)c1ccc(O)cc1	·	14µM*	·
Cc1ccc(N(CC(=O)NCc2ccco2)S(=O)(=O)c2ccccc2)cc1	-8	?	-9%
SMILES	PNC inhibitor	ALDH1A1 block	HPGD block
COc1ccc(C)cc1-n1nnnc1SCn1nnc2ccccc2c1=O	-16	18µM*	-15%
Cc1cc(C)nc(SCCC(=O)N(C)C)n1	21	3%	-15%
CSc1c(CC(=O)Nc2ccccc2Cl)n(Cc2ccccc2)c2ccccc12	6	3%	-17%
O=S1(=O)CCN(c2ccccc2CC(c2c[nH]c3ccccc23)c2c[nH]c3ccccc23)CC1	·	?	-11%
O=C(Nc1ccc(Cl)cc1Cl)c1cccc(N2C(=O)C=CC2=O)c1	-8	12%	-3%
Cc1cc(NC(=O)CSc2nnc(NC(=O)C3CC(=O)N(c4ccccc4C)C3)s2)no1 (configuration not stated)	?	20µM*	-21%
C[C@H](CCC(=O)O)C1CC[C@H]2C3CC[C@@H]4C[C@H](O)CC[C@]4(C)C3C[C@H](O)[C@]12C (some centres not stated)	·	1%	·
O=C(C1=C[C@@H](c2ccc(Br)cc2)C[C@@H](OCc2ccc(CO)cc2)O1)N1CCN(Cc2ccc3c(c2)OCO3)CC1	·	5%	·
CS(=O)(=O)c1cc([N+](=O)[O-])c(Sc2nc3ccccc3[nH]2)c([N+](=O)[O-])c1	?	8.9µM*	3.5µM*
O=C1[C@@H]2[C@H]3[C@H](O)[C@H](O)C/C(=N/OCc4ccccc4)[C@H]3CC[C@H]2C(=O)N1c1ccc(F)cc1F	·	11%[13.5 µM]	·
COC(=O)N1CCC2(CC1)CN(C(c1ccccc1)c1ccccc1)C2	·	11%	-10%
O=C(COC(=O)Cc1ccccc1F)Nc1cccc(F)c1	·	3%	·
COc1ccccc1NC(=O)CNC(=O)c1ccccc1C	-108*	-11%	20µM*
O=c1[nH]c(/C=C/c2ccccc2OC(F)F)nc2c1cnn2-c1ccccc1	10	?	?
CCCn1c(SCC(=O)NC(=O)NC(C)(C)C)n[nH]c1=O	·	5%	·
COC/C=C/C1=CC2=CC(=O)C(C)(OC(=O)c3cnc4ccccc4n3)C(=O)C2=CN1CCc1c[nH]c2ccccc12 (configuration not stated)	·	-3%[13.5 µM]	-4%
Cc1ccc(CN2CCN(C3CCCC3)C(CCO)C2)s1 (configuration not stated)	·	-7%	·
CC(=O)c1cccc(NC(=S)NC(=O)CC(C)C)c1	16	4%	16µM*
Cn1c(=O)c2[nH]c(CCNC(=O)c3ccccc3)nc2n(C)c1=O	·	?	-23%
COc1cnc(-c2ccccn2)nc1Sc1ccc(F)cc1	·	7.9µM*	·
CC(=O)c1cccc(NC(=O)COC(=O)c2cccc(N3C(=O)c4ccccc4C3=O)c2)c1	-6	14µM*	-12%
COc1ccc(S(=O)(=O)N(C)c2ccc(C(=O)NCCC(C)C)cc2)cc1	-23	-16%	2µM*
COc1ccccc1CN1CC[C@@]2(CCCN(C(=O)c3ccco3)C2)C1	·	?	-7%
COc1ccccc1-c1nnc2sc(COc3ccc(Cl)cc3)nn12	21	11%	-24%
N#CC(c1ccccn1)c1ncc(C(F)(F)F)cc1Cl (configuration not stated)	·	-1%	·
SMILES	PNC inhibitor	ALDH1A1 block	HPGD block
COC(=O)c1ccc(NCCc2csc(-c3ccc(C)cc3)n2)c([N+](=O)[O-])c1	22	13%	-15%
Cc1ccc(C(=O)Nc2ccc3c(c2)OCO3)o1	-21	-8%	-13%
Cc1csc(NS(=O)(=O)c2cccc([N+](=O)[O-])c2)n1	·	2%	·
CCC(=O)c1ccc(OCC(O)CN2CCOCC2)cc1 (configuration not stated)	?	3%	0%
COc1ccc(OCC(=O)NNC(=O)c2cccs2)cc1	53	6%	-4%
OCC(O)C(O)C(O)C(O)CO (configuration not stated)	·	14%	-10%
CCCS(=O)(=O)N1CCN(Cc2ccccc2C(F)(F)F)CC1	-11	?	-7%
O=[N+]([O-])c1cccc(-c2nnn(C34CC5CC(CC(C5)C3)C4)n2)c1	-8	?	-11%
CCCNS(=O)(=O)c1ccc(OCC(=O)NCCC2=CCCCC2)cc1	-22	11µM*	1%
COc1ccccc1C(=O)Nc1ccccn1	24	4%	-4%
